We go through 25 compounds from PubChem BioAssay (NCATS).

Values without a mark were called inactive. Inconclusive results are not listed. Activity calls are given as the source filed them. Calls come from the whole dose curve; as a rule, active = well fitted curve in the direction sought with a large enough effect; inconclusive = small, poorly fitted or top-dose-only effect, or another doubt; inactive = no such curve, though single readings can be large; an effect the other way counts as inactive or inconclusive.

Assay [1] addresses Glutathione peroxidase 1 (Homo sapiens) (UniProt P07203). The assay is described as follows: Primary qHTS Assay for Inhibitors of Recombinant Selenoprotein Glutathione Peroxidase 1 (GPX1) (AID 1845191). For activity, negative = inhibition: % is set by controls: 0 for no effect and ±100 for the full control effect. Note: nearly all actives have a fitted effect of over 65% in size. Put shortly:
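GR-coupled readout: NADPH consumption tracked by fluorescence, ex 340/em 450 nm, at t=0 and after 15 min at RT. Final mix 10 nM GPX1, 1 mM GSH, 0.5 mM CHP, 0.5 mM NADPH, 100 nM GR, 0.01% BSA, following 30 min enzyme–compound preincubation.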
Background: qHTS replaces the single test concentration by a dilution series.

The target in assay [2] is Phospholipid hydroperoxide glutathione peroxidase GPX4 (Homo sapiens) (UniProt P36969). The assay is described as follows: Primary qHTS Assay for Inhibitors of Recombinant Selenoprotein Glutathione Peroxidase 4 (GPX4) (AID 1845192). For activity change, negative = inhibition: series mostly up to about 50 µM; % is set by controls: 0 for no effect and ±100 for the full control effect. Note: nearly all actives have a fitted effect of over 65% in size. Summed up: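 Steps: GPX4 plus compound, 30 min RT; add GR/GSH/NADPH master mix; start with cumene hydroperoxide; read 340/450 nm fluorescence at 0 and 15 min. Finals were 200 nM GPX4, 1 mM GSH, 0.5 mM CHP, 0.5 mM NADPH, 100 nM GR.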

The target of assay [3] is Luciferin 4-monooxygenase (Photinus pyralis) (UniProt P08659). The assay is described as follows: Primary firefly luciferase (FLuc) qHTS assay for identification of artifact compounds. (AID 1845220).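 For activity change, negative = inhibition: series mostly up to about 54 µM; plate controls were DMSO vehicle for no effect and no enzyme for full effect.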 Note: nearly all actives have a fitted effect of over 60% in size. Summed up: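 Titrated compounds were incubated 15 min at RT, protected from light, with luciferin and ATP at 10 uM; reaction started with 10 nM FLuc, luminescence imaged at 5 min, and concentration-response fitted by Hill equation.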

The nature of assay [4]: Primary fluorescence-based thiol-reactive (MSTI) qHTS assay for identification of artifact compounds. (AID 1845221).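 For activity change, negative = thiol reactive: series mostly up to about 54 µM; thiol-reactive compounds lower the probe fluorescence signal.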 Note: nearly all actives have a fitted effect of over 65% in size. Note: potency is the fitted concentration of half-maximal effect. Summed up:
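First, 4 uM MSTI in 2% DMSO/PBS pH 7.4 was dispensed; next, compounds were added; then plates sat 1 h at room temperature without light. Finally, emission at 598 nm was recorded.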

In assay [5] the test system is Nanoluciferase (engineered Oplophorus gracilirostris luciferase). The assay is described as follows: Primary Nanoluciferase (NLuc) qHTS assay for identification of artifact compounds. (AID 1845222).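 For activity, negative = inhibition: NLuc secreted into diluted conditioned medium of S16 cells; series mostly up to about 54 µM; 0% = DMSO and -100% = no enzyme.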 Note: potency is the fitted concentration of half-maximal effect. Put shortly: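 qHTS format, against NLuc in S16 cell-conditioned medium. Nano-Glo substrate 1:100 was added after 15 min at room temperature. Luminescence was taken after a further 5 min.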

The nature of assay [6]: Primary redox qHTS assay for identification of artifact compounds. (AID 1845223).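 Note: 0% = DMSO and 100% = reference compound.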 Put shortly:
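Redox-cycling detection via DTT (250 uM final) oxidation coupled to Amplex Red (25 uM)/HRP (250 mU/mL) in HBSS. 15 min preincubation plus 30 min after DTT, room temperature. Ex/Em 525/598 nm; 4-parameter Hill fit against DMSO and 10 uM DA3003.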

Sequence of Glutathione peroxidase 1 (Homo sapiens) (P07203 whole entry, looked up): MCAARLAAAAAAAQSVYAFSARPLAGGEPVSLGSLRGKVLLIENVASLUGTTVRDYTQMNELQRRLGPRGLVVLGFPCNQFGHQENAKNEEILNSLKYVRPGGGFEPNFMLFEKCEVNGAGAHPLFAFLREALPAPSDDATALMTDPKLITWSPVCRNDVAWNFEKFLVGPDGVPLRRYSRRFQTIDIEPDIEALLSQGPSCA
Sequence of Phospholipid hydroperoxide glutathione peroxidase GPX4 (Homo sapiens) (P36969 whole entry, looked up): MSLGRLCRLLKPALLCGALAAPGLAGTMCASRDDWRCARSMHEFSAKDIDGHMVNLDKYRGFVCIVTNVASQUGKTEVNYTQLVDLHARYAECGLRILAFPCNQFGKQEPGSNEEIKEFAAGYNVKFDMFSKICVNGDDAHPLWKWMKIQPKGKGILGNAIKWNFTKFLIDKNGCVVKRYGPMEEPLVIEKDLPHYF

As to `CC(=O)OCC1(O)CCC2C(COC3OC(CO)C(O)C(O)C3OC(=O)/C=C/c3ccc(O)cc3)=COC(OC(=O)CC(C)C)C21` (stereo not drawn), the Potency entry in assay [1], in assay [2], in assay [3], in assay [4] and in assay [5] was “inactive” each time.

Take `Cc1noc(=O)c2ccc(NC(=O)C(O)(CC(C)(C)c3cccc4c3OCC4)C(F)(F)F)cc12` (stereo not drawn): the Potency result in assay [1], in assay [2], in assay [3], in assay [4] and in assay [5] was “inactive” in each case.

As for `C[C@H]1Oc2cc(cnc2N)-c2c(nn(C)c2C#N)CN(C)C(=O)c2ccc(F)cc21`, the Potency result in assay [1], in assay [2], in assay [3], in assay [4], in assay [5] and in assay [6] was “inactive” each time.

For the compound `Cc1cc(Nc2nc(NC(C)c3ncc(F)cn3)ncc2Cl)n[nH]1` (stereo not drawn), the Potency result in assay [1], in assay [2], in assay [3], in assay [4], in assay [5] and in assay [6] was “inactive” throughout.

With `CC(=O)O[C@@H]1[C@H](O[C@@H]2O[C@@H](CO)[C@H](O)[C@H]2O)[C@@H](O[C@@H]2O[C@@H](C)[C@H](O[C@@H]3OC[C@@H](O)[C@H](O)[C@H]3O)[C@@H](O)[C@H]2O)[C@H](OC(=O)[C@]23CCC(C)(C)C[C@H]2C2=CCC4[C@@]5(C)CC[C@H](O[C@@H]6O[C@H](C(=O)O)[C@@H](O)[C@H](O)[C@H]6O[C@@H]6O[C@H](CO)[C@H](O)[C@H](O)[C@H]6O)[C@@](C)(C=O)C5CC[C@@]4(C)[C@]2(C)CC3)O[C@@H]1C` (stereo partly drawn), the values for the activity, negative = inhibition in assay [1] and in assay [5] were -3.42% [at 9.52 µM] and 0% [at 11.6 µM], respectively. For the same compound, the activity change, negative = inhibition in assay [2] is 2.32% [at 9.73 µM]; in assay [3], 4.46% [at 11.6 µM]. Moreover, the activity change, negative = thiol reactive in assay [4] is 321% [at 11.5 µM]. For the same compound, the redox activity (% of DA3003) in assay [6] was 1.35% [at 11.5 µM].

On to `CC(=O)O[C@H]1CC[C@H](C)[C@@]2(C)[C@H](OC(C)=O)c3c(C)coc3C(=O)[C@H]12`, for which the Potency entry in assay [1], in assay [2], in assay [3], in assay [4], in assay [5] and in assay [6] was “inactive” throughout.

With `CC(=O)NC[C@H]1CN(c2ccc(N3CCN(C(=O)CO)CC3)c(F)c2)C(=O)O1`, the Potency entry in assay [1], in assay [2], in assay [3], in assay [4], in assay [5] and in assay [6] was “inactive” in each case.

Consider `O=S(=O)(NC1CCC(c2cc(F)ccc2F)(S(=O)(=O)c2ccc(Cl)cc2)CC1)C(F)(F)F` (stereo not drawn), for which the Potency entry in assay [1], in assay [2], in assay [3], in assay [4], in assay [5] and in assay [6] was “inactive” each time.

On to `O=C1CCC(c2ccccc2)(C2CCN(Cc3ccc(I)cc3)CC2)C(=O)N1` (stereo not drawn), for which the Potency result in assay [1], in assay [2], in assay [3], in assay [4], in assay [5] and in assay [6] was “inactive” each time.

For `C/C1=C\C[C@]2(C)C(=O)C(O)=C([C@H](C)CO)[C@H]2C/C=C(\C)[C@@H](O)CC/C(C)=C/CC1`, the Potency entry in assay [1], in assay [2], in assay [3], in assay [4], in assay [5] and in assay [6] was “inactive” each time.

For the compound `Oc1ccc2nc(CN3CCC(Cc4ccccc4F)CC3)[nH]c2c1`, the Potency entry in assay [1], in assay [2], in assay [3], in assay [4], in assay [5] and in assay [6] was “inactive” in each case.

For the compound `CCOC(=O)c1sc(NC(=O)[C@H](C(C)C)n2c(=O)[nH]c3ccccc3c2=O)nc1C`, the Potency result in assay [1], in assay [2], in assay [3], in assay [4], in assay [5] and in assay [6] was “inactive” throughout.

As to `CC1(C)CCC[C@]2(C)[C@H]3CC(=O)O[C@]3(C)CC[C@@H]12`, the Potency result in assay [1], in assay [2], in assay [3], in assay [4], in assay [5] and in assay [6] was “inactive” each time.

Regarding `COc1c2c(c(C)c3c1C(=O)OC3)O[C@@]1(C)CC(O)C(C(C)(C)O)[C@](C)(CCC(=O)O)[C@H]1C2` (stereo partly drawn), the Potency entry in assay [1], in assay [2], in assay [3], in assay [4], in assay [5] and in assay [6] was “inactive” in each case.

For the compound `C=CC(C)(O)CC/C=C(\C)C(=O)OC1C(O)C(CO)OC(OC(=O)C23CCC(C)(C)CC2C2=CCC4C5(C)CCC(OC6OC(COC7OCC(OC(C)=O)C(O)C7OC7OC(COC(C)=O)C(O)C(O)C7O)C(O)C(O)C6O)C(C)(C)C5CCC4(C)C2(C)C(O)C3O)C1OC1OCC(OC2OCC(O)C(OC3OCC(O)C(O)C3O)C2O)C(O)C1O` (stereo not drawn), the outcome is “inactive [at 9.52 µM]” in assay [1] and “inactive [at 9.73 µM]” in assay [2]. Besides, the activity change, negative = inhibition in assay [3] is 0.903% [at 6.45 µM]. Besides, in assay [4], the activity change, negative = thiol reactive is 213% [at 6.41 µM]. The activity, negative = inhibition in assay [5] was 2.81% [at 6.45 µM]. Further, in assay [6], the redox activity (% of DA3003) was -2.76% [at 6.41 µM].

Turning to `O=C(Nc1ccccc1-c1cn2c(CN3CCNCC3)csc2n1)c1ccc2ccccc2n1`, the Potency entry in assay [1], in assay [2], in assay [3], in assay [4], in assay [5] and in assay [6] was “inactive” in each case.

As to `Cc1c(F)cc(C(=O)NC2CC2)cc1-c1c(F)cn2c(C(C)(C)C)nnc2c1F`, the Potency entry in assay [1], in assay [2], in assay [3], in assay [4], in assay [5] and in assay [6] was “inactive” throughout.

As for `CSc1ccc(C(=O)N[C@@H]2CCCC[C@@H]2NC(=O)CNC(=O)c2cc(C(F)(F)F)ccc2NC(=O)NC(C)C)cc1`, the Potency result in assay [1], in assay [2], in assay [3], in assay [4], in assay [5] and in assay [6] was “inactive” each time.

In the case of `Cc1noc(-c2ccc(-c3ccc(CC(=O)O)cc3)cc2)c1NC(=O)O[C@H](C)c1ccccc1`, the Potency result in assay [1], in assay [2], in assay [3], in assay [4] and in assay [6] was “inactive” throughout. Further, the Potency in assay [5] is 10.7 µM (active).

In the case of `O=S(=O)(c1ccccc1)c1cnc2c(N3CCNCC3)cccc2c1`, the Potency result in assay [1], in assay [2], in assay [3], in assay [4], in assay [5] and in assay [6] was “inactive” in each case.

On to `O=C(O)COCCN1CCN([C@H](c2ccccc2)c2ccc(Cl)cc2)CC1`, for which the Potency entry in assay [1], in assay [2], in assay [3], in assay [4], in assay [5] and in assay [6] was “inactive” throughout.

With `COc1cc(Nc2nc3ccccc3nc2NS(=O)(=O)c2ccc(NC(=O)c3ccc(OC)c(C)c3)cc2)cc(OC)c1`, the Potency result in assay [1], in assay [2], in assay [3], in assay [5] and in assay [6] was “inactive” each time. Besides, in assay [4], the Potency was 1.68 µM (active).

Regarding `Cc1cccc(-c2[nH]c(Cc3cccc(C(N)=O)c3)nc2-c2ccc3nccnc3c2)n1`, the Potency entry in assay [1], in assay [2], in assay [3], in assay [4], in assay [5] and in assay [6] was “inactive” throughout.

Consider `CC1=C2C(O)C(=O)OC(c3ccoc3)C2(C)CCC1O` (stereo not drawn), for which the Potency result in assay [1], in assay [2], in assay [3], in assay [4], in assay [5] and in assay [6] was “inactive” in each case.

For the compound `O=C1CCC(=O)N(O)CCCCCNC(=O)CCC(=O)N(O)CCOCCNC(=O)CCC(=O)N(O)CCCCCN1`, the Potency entry in assay [1], in assay [2], in assay [3], in assay [4], in assay [5] and in assay [6] was “inactive” in each case.
